# Source: PubChem BioAssay (NCI)
# Several values for one entry are separate records, joined by “and”; a condition that tells them apart may be missing. Equal entries are not always repeated. About 79,000 compounds went through this panel and 15% of them were active in at least one assay; those are over-represented in the sample as a whole. A structure can be active in one record and inactive in another. Activity calls are given as the source filed them. Rule as the data show it: active = growth inhibition above about 70%; inactive = the rest.
# Legend:
# [1] = NCI Yeast Anticancer Drug Screen. Data for the rad50 strain (AID 155);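 also: 0% = growth of vehicle-only cultures of the same strain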; conditions: S. cerevisiae rad50 strain growth inhibition, stronger effect = higher value
# Procedure, shortened: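 Genetically altered yeast (DNA repair pathway); compound treatment; growth inhibition vs vehicle ctrl.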
# [2] = NCI Yeast Anticancer Drug Screen. Data for the mec2-1 strain (AID 157); conditions: S. cerevisiae mec2-1 strain, stronger effect = higher value
# Procedure, shortened: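 Mutant yeast (mec2-1) grown with compound; growth inhibition relative to vehicle control reported.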
# [3] = NCI Yeast Anticancer Drug Screen. Data for the sgs1 mgt1 strain (AID 161);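 also: 0% = growth of cultures given vehicle only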; conditions: S. cerevisiae sgs1 mgt1 strain, stronger effect = higher value
# Procedure, shortened: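 Growth of a repair-deficient yeast mutant was monitored after compound treatment and expressed as inhibition relative to vehicle-treated cultures.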
# [4] = NCI Yeast Anticancer Drug Screen. Data for the cln2 rad14 strain (AID 165);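 also: 0% = growth equal to vehicle treated cultures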; conditions: S. cerevisiae cln2 rad14 strain, stronger effect = higher value
# Procedure, shortened: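 Readout is yeast growth inhibition versus vehicle-treated controls, using a strain with cln2 and rad14 alterations exposed to compound.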
# [5] = NCI Yeast Anticancer Drug Screen. Data for the bub3 strain (AID 167); conditions: S. cerevisiae bub3 mutant strain, stronger effect = higher value
# Procedure, shortened: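 Yeast carrying a defined mutation is treated with each compound, and growth is compared with that of vehicle-exposed cells to give inhibition.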
# [6] = NCI Yeast Anticancer Drug Screen. Data for the mlh1 rad18 strain (AID 175); conditions: S. cerevisiae mlh1 rad18 strain growth inhibition, stronger effect = higher value
# Procedure, shortened: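 Genetically defined yeast (DNA repair-deficient) exposed to compounds; growth inhibition determined relative to vehicle.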
# [7] = at 5.0 µM (retest, dose inferred, filed as 0.5)
# [8] = at 50.0 µM (retest, dose inferred, filed as 5.0)
Structure (SMILES),"growth inhibition [1, 7]","growth inhibition [1, 8]",growth inhibition ([1]; at 50.0 µM),"growth inhibition [2, 7]","growth inhibition [2, 8]",growth inhibition ([2]; at 50.0 µM),"growth inhibition [3, 7]","growth inhibition [3, 8]",growth inhibition ([3]; at 50.0 µM),"growth inhibition [4, 7]","growth inhibition [4, 8]",growth inhibition ([4]; at 50.0 µM),"growth inhibition [5, 7]","growth inhibition [5, 8]",growth inhibition ([5]; at 50.0 µM),"growth inhibition [6, 7]","growth inhibition [6, 8]",growth inhibition ([6]; at 50.0 µM)
CCCNC(=O)Nc1ccc2c(c1)Cc1cc(N(CCCl)CCCl)ccc1-2,2% (inactive),32% (inactive),39.1% (inactive),0% (inactive),16% (inactive),23.1% (inactive),-4% (inactive),73% (active),37.3% (inactive),3% (inactive),-1% (inactive),24.9% (inactive),6% (inactive),86% (active),76.5% (active),3% (inactive),52% (inactive),31.2% (inactive)
CC1C(=O)OCC1(C)O (stereo not given),1% (inactive),-2% (inactive),-15.2% (inactive),1% (inactive),0% (inactive),-11.7% (inactive),-4% (inactive),0% (inactive),-5.55% (inactive),1% (inactive),0% (inactive),0.75% (inactive),2% (inactive),2% (inactive),46% (inactive),4% (inactive),3% (inactive),-21.6% (inactive)
C/C=C(\C)C(=O)OC1C(C)=C2C(C1OC(=O)CCCCC)C(C)(OC(C)=O)CC(OC(=O)CCC)C1(O)C2OC(=O)C1(C)O (stereo not given),26% (inactive),85% (active),77.6% (active),15% (inactive),86% (active),83.5% (active),20% (inactive),91% (active),74.8% (active),34% (inactive),95% (active),82.6% (active),17% (inactive),92% (active),73.4% (active),34% (inactive),87% (active),67.6% (inactive)
ClC1=NSSC1(Cl)Cl,16% (inactive),96% (active),90.4% (active),16% (inactive),99% (active),92.5% (active),18% (inactive),99% (active),91.2% (active),20% (inactive),78% (active),87.7% (active),21% (inactive),99% (active),90.3% (active),17% (inactive),90% (active),92.2% (active)
O=C(c1ccc(Br)cc1)C1C(c2ccccc2)N1C1CCCCC1 (stereo not given),1% (inactive),79% (active),95.7% (active),0% (inactive),73% (active),96.6% (active),-1% (inactive),72% (active),96.5% (active),-4% (inactive),58% (inactive),94.2% (active),4% (inactive),94% (active),95% (active),-2% (inactive),86% (active),91% (active)
CC/C(=C(/CC)c1ccc(OP(N)(=O)N(CCCl)CCCl)cc1)c1ccc(OP(N)(=O)N(CCCl)CCCl)cc1 (stereo not given),18% (inactive),33% (inactive),17.1% (inactive),-5% (inactive),26% (inactive),5.6% (inactive),2% (inactive),42% (inactive),34.7% (inactive),3% (inactive),31% (inactive),-9.95% (inactive),29% (inactive),34% (inactive),0.1% (inactive),26% (inactive),51% (inactive),66.8% (inactive)
N#Cc1ccccc1C(Cl)(Cl)Cl,3% (inactive),-6% (inactive),-5.55% (inactive),6% (inactive),12% (inactive),-21.9% (inactive),-8% (inactive),3% (inactive),-7.1% (inactive),38% (inactive),18% (inactive),27.1% (inactive),26% (inactive),13% (inactive),16.4% (inactive),9% (inactive),28% (inactive),-0.3% (inactive)
CC(=O)OC1CCC2(C)C3CCC4(C)C(OC(=O)c5ccccc5)CCC4C3CC(Br)C2(O)C1 (stereo not given),35% (inactive),56% (inactive),87.1% (active),27% (inactive),39% (inactive),87.9% (active),44% (inactive),64% (inactive),89.5% (active),40% (inactive),44% (inactive),90.8% (active),45% (inactive),56% (inactive),86.8% (active),42% (inactive),56% (inactive),85.7% (active)
CCCCS.[Hg],99% (active),94% (active),98.9% (active),99% (active),96% (active),99% (active),99% (active),94% (active),99.1% (active),97% (active),93% (active),98.7% (active),99% (active),93% (active),98.8% (active),99% (active),94% (active),99.2% (active)
Cc1ccc(C(=O)CCl)c(C)c1,11% (inactive) and 16% (inactive),99% (active) and 94% (active),96.4% (active) and 87.7% (active),23% (inactive) and 18% (inactive),99% (active) and 92% (active),98.2% (active) and 91.6% (active),25% (inactive) and 11% (inactive),99% (active) and 55% (inactive),94.7% (active) and 96.1% (active),15% (inactive) and 17% (inactive),97% (active) and 83% (active),87.3% (active) and 71.6% (active),8% (inactive) and 2% (inactive),99% (active) and 97% (active),91.8% (active) and 90.2% (active),28% (inactive) and 7% (inactive),99% (active),97.7% (active) and 97.1% (active)
